Results on 22 compounds are retold here after PubChem BioAssay AID720650 (Broad Institute, 2013).

A number with no mark means an inactive call. Activity calls are given as the source filed them. No rule for the calls is given here. Where only a bound is given, the exact number is not on record here.

This experiment in a line: Biochemical counterscreen for C difficile toxins, absence of UDPG, inhibitor dose response (AID 720650). Particulars: series mostly up to 19.5 µM; activity change, negative = inhibition: at the top concentration. In general terms: Counterscreens check selectivity or assay interference.
A word on the AC50: it is the midpoint of the concentration-response curve, whichever way the signal moves. Regarding `CCCNC(=O)C[C@H]1CC[C@@H]2[C@@H](COc3ccc(NC(=O)c4ccc(Cl)cc4)cc3C(=O)N2C)O1`, the AC50 was more than 39 µM. For `COc1cc(/C=C/C(=O)OCC(=O)NC(=O)NC(C)C)ccc1O`, the “activity change, negative = inhibition” value was -1.06%.

For the compound `COc1ccccc1-n1c(CCC(=O)O)ccc1-c1ccccc1`, the “activity change, negative = inhibition” value was -1.98%.

In the case of `COc1ccc(NC(=O)CN(C)C(=O)c2cccc(NS(=O)(=O)c3ccc(Br)cc3)c2)cc1`, the “activity change, negative = inhibition” value is -3.88%. Still for that read-out and setting: then `Clc1ccc(/C=C/c2ncc[nH]2)c(Cl)c1`, with -10.7%; and `Cc1ccc(C2=NS(=O)(=O)N(C)C(C(=O)NCc3ccccc3)=C2)cc1`, with -8.53%; and `Cc1ccc(S(=O)(=O)Nc2cccnc2Oc2ccc(Cl)cc2)cc1`, with -12.2%. With `Cn1c(=O)[nH]c(=O)c2c1[nH]c(=S)n2Cc1ccc(Cl)cc1`, the AC50 is more than 39 µM.

For `Nc1ccc(OC(=O)Nc2ccc(O)cc2)cc1`, the half-maximal activity concentration (AC50) was 18.9 µM (active). Turning to `COc1ccc(C2=NS(=O)(=O)N(C)C(C(=O)N(C)Cc3ccccc3)=C2)cc1OC`, the “activity change, negative = inhibition” value was -7.42%. Turning to `CC1C(=O)NN=C1c1ccc([N+](=O)[O-])cc1` (configuration not stated), the “activity change, negative = inhibition” value was 2.17%. Still for that read-out and setting: then `CCN1CCN(C(=O)C2=CC(c3ccc(OC)cc3)=NS(=O)(=O)N2C)CC1`, with -16.2%. Still for that read-out and setting: then `CCCNC(=O)Nc1ccc2c(c1)C(=O)N(C)[C@H]1CC[C@H](CC(=O)NC3CCC3)O[C@@H]1CO2`, with 15.4%; and `Fc1cccc(NC(=S)NNc2c3ccccc3nc3ccccc23)c1`, with -12.2%.

In the case of `CCCc1cc(=O)oc2c3c(cc(OCC(=O)NCCCn4ccnc4)c12)OC(C)(C)CC3`, the “activity change, negative = inhibition” value was 11.7%. Consider `Oc1ccc(-c2nc3cnccn3c2Nc2ccc3c(c2)OCCO3)cc1`, for which the “activity change, negative = inhibition” value is -2.26%. Regarding `O=C(/C=C/c1ccccc1)Nc1cccnc1Cl`, the AC50 is more than 39 µM. As to `O=C(C[C@@H]1CC[C@H]2[C@@H](COC[C@@H](O)CN2C(=O)c2ccccn2)O1)NC1CCC1`, the “activity change, negative = inhibition” value was -1.73%. Still for that read-out and setting: then `O=c1c([N+](=O)[O-])cccn1Cc1ccc(F)cc1Cl`, with -8.58%.

With `COc1cc(/C=N/NC(=O)CSc2ccccn2)ccc1O`, the “activity change, negative = inhibition” value is -4.05%. In the case of `O=c1[nH]c(/C=C\c2ccc(O)c(Cl)c2)nc(O)c1[N+](=O)[O-]`, the concentration at half-maximal activity (AC50) was 20 µM (active). On the same count and under the same terms, then `O=C(Nc1ccc2c(c1)OCCO2)c1cc2ccccc2o1`, with more than 39 µM.
